Reference: PubChem BioAssay (NCATS)
Where “and” joins values, the source holds several entries; their conditions need not be identical. Equal entries are not always repeated. Results filed as inconclusive are left out. Calls of active or inactive are those of the source. Unless noted, the call rests on the fitted dose curve; in most records, active means well fitted curve in the direction sought with a large enough effect; inconclusive means small, poorly fitted or top-dose-only effect, or another doubt; inactive means no such curve, though single readings can be large; an effect the other way counts as inactive or inconclusive.

What was measured:
[1] = target: Cytochrome P450 3A4 (Homo sapiens) (UniProt P08684); assay: qHTS Assay for Inhibitors and Substrates of Cytochrome P450 3A4 (AID 884); further: nearly all actives have a fitted effect of over 50% in size; further: potency means the concentration at half of the fitted maximal effect
Outline: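 20 nM human CYP3A4 with 25 uM Luciferin-PPXE (at KM) in 200 mM KPO4, preincubated 10 min with compound; NADPH regeneration started a 60 min RT reaction. Luciferin detected by luminescence, normalized to 57 uM ketoconazole as full inhibition.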

[2] = Cellular Toxicity (caspase-3) N2a (AID 665);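 further: compound exposure lasted 16 h at 37 °C before readout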
Outline: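 Mouse N2a neuroblastoma cells, 1500 per well, treated 16 h at 37 °C in complete medium; caspase-3/7 activity by Caspase-Glo luminescence after 1 h. Normalized to DMSO and 10 uM staurosporine; AC50 from Hill fits.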

[3] = Cellular Toxicity (caspase-3) NIH 3T3 (AID 666);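 further: 0% = DMSO basal and 100% = 100 µM tamoxifen stimulation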
Outline: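 Mouse NIH 3T3 fibroblasts (1000/well) treated 16 h at 37 C; caspase-3/7 activity measured by Caspase-Glo 3/7 luminescence after 20 min. Normalized to DMSO and 100 uM tamoxifen; AC50 from Hill fits.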

[4] = Cellular Toxicity (caspase-3) Renal Proximal Tubule (AID 667);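 further: cells exposed to compound for 16 hours at 37 °C before detection; 0% = DMSO basal and 100% = 10 µM staurosporine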
Outline: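 Caspase-Glo 3/7 read-out, rat primary kidney proximal tubule cells. Compound exposure 16 h, 37 °C; detection after 1 h at RT. Activity scaled to DMSO and 10 uM staurosporine.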

[5] = target: Cytochrome P450 3A4 (Homo sapiens) (UniProt P08684); assay: qHTS Assay for Activators of Cytochrome P450 3A4 (AID 885); further: nearly all actives have a fitted effect of over 65% in size; further: potency means the concentration at half of the fitted maximal effect
Outline: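 Quantitative HTS format: compounds preincubated with 20nM human CYP3A4 and Luciferin-PPXE substrate at KM, reaction started by NADPH regeneration, stopped after 60 min, luciferase luminescence read 20 min later.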

[6] = Confirmation and Secondary Assay for Modulators of Hemoglobin Beta Chain Splicing at IVS2 654 locus (AID 910);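 further: per-well total GFP intensity by laser scanning cytometry after 2-day treatment; % of control where 0% means no effect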
Outline: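 HeLa cells stably carrying EGFP interrupted by mutant beta-globin IVS2-654 intron (CMV-driven) were treated with compound for 2 days at 37C; corrected splicing was scored as total peak GFP intensity per well (488 nm excitation, 500-520 nm emission).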

[7] = Cell Viability - LYMP2-001 (AID 921);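 further: cells exposed to compound for 24 h at 37 °C; nearly all actives have a fitted effect of over 70% in size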; further: potency means the concentration at half of the fitted maximal effect
Outline: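 A lymphoblastoid cell line of human origin was treated with library compounds across a concentration series for 24 hours, and viable cell number was estimated from ATP-driven luciferase light output. Hill modeling gave AC50.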

[8] = Confirmation and Secondary Assay for Modulators of Hemoglobin Beta Chain Splicing at IVS2 705 locus (AID 930);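 further: HeLa cells stably expressing the EGFP-705 splicing reporter; GFP fluorescence per well restored by corrected splicing of the IVS2-705 intron in EGFP; series mostly up to about 46 µM; % of control where 0% means no effect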
Outline: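 HeLa IVS2-705 EGFP reporter cells, 500/well, compound 2 d at 37C; correct splicing yields fluorescent EGFP. Control: 500 nM antisense PNA. Read-out: total peak GFP intensity.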

[9] = MultiTox-Fluor Cytotoxicity Assay - LYMP1-001 - Dead Cells (AID 946); further: potency means the concentration at half of the fitted maximal effect
Outline: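 In this qHTS, 15 uM tetraoctylammonium bromide defined 100% and DMSO defined basal activity. Lymphoblastoid cells (LYMP1-001, 2500 per well) received compound for 16 hr at 37 C before a fluorogenic dead-cell substrate readout at 485/520 nm.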

[10] = MultiTox-Fluor Cytotoxicity Assay - LYMP1-001 - Live Cells (AID 947); further: potency means the concentration at half of the fitted maximal effect
[11] = target: Cytochrome P450 2C9 (Homo sapiens) (UniProt P11712); assay: qHTS Assay for Inhibitors and Substrates of Cytochrome P450 2C9 (AID 883); further: nearly all actives have a fitted effect of over 60% in size; further: potency means the concentration at half of the fitted maximal effect
Outline: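 A luminogenic readout tracked human CYP2C9 (10nM) converting deoxyluciferin (100uM, at KM) in 25mM KPO4 during 60 min at 37C with regenerated NADPH. Values normalized to 57uM sulphaphenazole as complete inhibition.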

[12] = target: Cytochrome P450 2C19 (Homo sapiens) (UniProt P33261); assay: qHTS Assay for Inhibitors and Substrates of Cytochrome P450 2C19 (AID 899); further: nearly all actives have a fitted effect of over 60% in size; further: potency means the concentration at half of the fitted maximal effect
Outline: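 NADPH-dependent conversion of Luciferin-H EGE (10uM, at KM) by 5nM enzyme in 50mM KPO4, 60 min at 37C following 10 min compound preincubation. Stopped with luciferin detection buffer; luminescence read after 20 min.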

[13] = target: Guanine nucleotide-binding protein G(i) subunit alpha-1 (Homo sapiens) (UniProt P63096); assay: qHTS Assay for Inhibitors of RGS12 GoLoco Motif Activity (Green Fluorophore) (AID 879);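 further: 0% = labeled peptide with Gαi1 and full inhibition = labeled peptide alone without protein; negative values mean loss of peptide binding seen as reduced polarization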
Outline: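 Fluorescence polarization assay: 50 nM Gαi1 with 10 nM FITC-labeled RGS12 GoLoco peptide in 10 mM Tris pH 7.5, 150 mM NaCl, 0.1 mM GDP, 0.05% NP40, 10 min at room temperature with compound.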

[14] = qHTS Assay for Identification of Small Molecule Antagonists for NFkB Signaling Pathway (AID 895; active means well fitted inhibition curve with a large enough effect in the signal ratio, with a control signal flat, not every such curve was filed as active; the % refers to the signal ratio; further: on the % scale 0 is the no-effect control and ±100 the full control effect)
Outline: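 NFkB-bla ME-180 cervical carcinoma cells with beta-lactamase reporter under NFkB response element; compounds added, then TNF alpha at 10 pM final (EC50), 5 h at 37 C. LiveBLAzer substrate 2 h, room temperature; emission 460/530 nm at 405 nm excitation.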

[15] = qHTS Assay for Identification of Small Molecule Agonists for Thrombopoietin (TPO) Signaling Pathway (AID 917); further: on the % scale 0 is the no-effect control and ±100 the full control effect
Outline: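 IL-3-dependent murine pro-B Ba/F3 cells, stably transfected with human TPO receptor and GpIIb-promoter luciferase, are incubated 24 hrs at 37 C with test compound and 26 pM TPO; luciferase signal is read after 10 min at room temperature.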

[16] = target: Muscarinic acetylcholine receptor M1 (Rattus norvegicus) (UniProt P08482); assay: qHTS Assay for Antagonists of Acetylcholine Muscarinic M1 Receptor: Kinetic Measurement of Intracellular Calcium Response (AID 943); further: nearly all actives have a fitted effect of over 75% in size; further: potency means the concentration at half of the fitted maximal effect
Outline: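 CHO cells expressing rat M1 receptor, Fluo-4 loaded, preincubated 10 min with compound, then stimulated with EC80 carbachol (100 nM final). Kinetic calcium fluorescence over 4 min; response taken as peak over basal signal.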

[17] = target: Pyruvate kinase (Leishmania mexicana) (UniProt Q27686); assay: qHTS Validation Assay for Inhibitors of Leishmania Mexicana Pyruvate Kinase (AID 945);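 further: 0% = DMSO only neutral control wells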
Outline: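 Eight-point qHTS titrations; enzyme 0.2 nM LmPYK (E451W mutant); substrates 0.5 mM PEP, 0.1 mM ADP; 7 mM MgCl2; 1 h room temperature; PKLight luminescence normalized to neutral control.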

[18] = target: Cytochrome P450 2D6 (Homo sapiens) (UniProt P10635); assay: qHTS Assay for Inhibitors and Substrates of Cytochrome P450 2D6 (AID 891); further: nearly all actives have a fitted effect of over 60% in size; further: potency means the concentration at half of the fitted maximal effect
Outline: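 Human CYP2D6 (5 nM) with 30 uM Luciferin-ME EGE (at Km) in 100 mM KPO4, compound preincubated 10 min, then NADPH regeneration system for 60 min at room temperature. Luciferin read by luminescence; normalized to 1.43 uM quinidine.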

[19] = target: Muscarinic acetylcholine receptor M1 (Rattus norvegicus) (UniProt P08482); assay: qHTS Assay for Antagonists of Acetylcholine Muscarinic M1 Receptor: Measurement of IP-One Response (AID 944); further: nearly all actives have a fitted effect of over 75% in size; further: potency means the concentration at half of the fitted maximal effect
Outline: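 CHO cells stably expressing rat M1, pretreated 10 min with compound, then stimulated 30 min with carbachol at EC80 (200 nM) in LiCl-containing buffer pH 7.4; IP1 accumulation read by HTRF competition (665/620 nm).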

[20] = qHTS Assay for Identification of Small Molecule Agonists for Hypoxia Response Element Signaling Pathway (AID 914; active means well fitted activation curve with a large enough effect in the signal ratio, with a control signal flat, not every such curve was filed as active; the % refers to the signal ratio; further: % of control where 0% means no effect); details: ME-180 (cervical carcinoma) HRE-bla reporter, beta-lactamase ratio, CoCl2, 17 h; active compounds read high
Outline: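 HRE-bla ME-180 assay for agonist-like enhancement of an EC50 CoCl2 stimulus: 17 h at 37 degrees Celsius, CCF4 for 2.5 h, ratiometric 460/530 nm signal converted to %Activity and fitted to AC50.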

Cytochrome P450 3A4 (Homo sapiens), sequence (P08684 whole entry, looked up): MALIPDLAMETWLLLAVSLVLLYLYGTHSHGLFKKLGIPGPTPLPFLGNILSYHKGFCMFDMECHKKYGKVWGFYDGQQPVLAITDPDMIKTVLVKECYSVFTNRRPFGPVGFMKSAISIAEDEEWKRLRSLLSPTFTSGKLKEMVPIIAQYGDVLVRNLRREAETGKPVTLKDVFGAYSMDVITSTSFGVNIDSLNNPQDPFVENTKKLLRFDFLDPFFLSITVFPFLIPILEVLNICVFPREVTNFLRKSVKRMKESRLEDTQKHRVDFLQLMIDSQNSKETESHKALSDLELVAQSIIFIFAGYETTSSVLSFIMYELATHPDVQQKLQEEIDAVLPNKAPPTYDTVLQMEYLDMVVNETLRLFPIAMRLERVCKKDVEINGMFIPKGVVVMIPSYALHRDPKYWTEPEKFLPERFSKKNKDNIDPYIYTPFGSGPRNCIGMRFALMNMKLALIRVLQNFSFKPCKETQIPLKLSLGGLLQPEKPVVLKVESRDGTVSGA
Cytochrome P450 2C9 (Homo sapiens), sequence (P11712 whole entry, looked up): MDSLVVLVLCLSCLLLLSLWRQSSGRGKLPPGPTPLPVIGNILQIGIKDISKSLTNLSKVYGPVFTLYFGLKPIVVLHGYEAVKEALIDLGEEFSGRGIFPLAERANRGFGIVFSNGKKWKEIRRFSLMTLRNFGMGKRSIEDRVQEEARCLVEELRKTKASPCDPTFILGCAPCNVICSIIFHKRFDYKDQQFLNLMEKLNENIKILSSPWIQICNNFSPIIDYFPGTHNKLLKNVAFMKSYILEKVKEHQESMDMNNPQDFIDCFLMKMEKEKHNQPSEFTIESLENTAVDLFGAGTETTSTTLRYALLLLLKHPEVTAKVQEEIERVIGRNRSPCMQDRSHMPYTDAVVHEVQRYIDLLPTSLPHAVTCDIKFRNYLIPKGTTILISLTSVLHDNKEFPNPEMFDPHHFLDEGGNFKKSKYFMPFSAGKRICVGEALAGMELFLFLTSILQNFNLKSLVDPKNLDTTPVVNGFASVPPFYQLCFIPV
Cytochrome P450 2D6 (Homo sapiens), sequence (P10635 whole entry, looked up): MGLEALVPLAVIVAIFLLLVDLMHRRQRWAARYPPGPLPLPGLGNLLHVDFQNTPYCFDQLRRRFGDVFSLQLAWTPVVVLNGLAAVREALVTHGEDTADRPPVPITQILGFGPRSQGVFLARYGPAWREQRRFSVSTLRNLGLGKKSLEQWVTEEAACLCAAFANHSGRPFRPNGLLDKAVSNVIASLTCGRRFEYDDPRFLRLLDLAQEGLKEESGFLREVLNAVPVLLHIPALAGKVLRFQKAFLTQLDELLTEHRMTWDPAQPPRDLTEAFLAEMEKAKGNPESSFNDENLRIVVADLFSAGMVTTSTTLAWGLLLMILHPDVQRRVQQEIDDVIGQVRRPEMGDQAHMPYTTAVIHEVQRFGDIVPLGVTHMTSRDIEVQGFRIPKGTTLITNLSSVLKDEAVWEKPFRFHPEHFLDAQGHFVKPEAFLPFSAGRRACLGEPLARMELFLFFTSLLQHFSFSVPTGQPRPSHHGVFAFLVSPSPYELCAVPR
Pyruvate kinase (Leishmania mexicana), sequence (Q27686 2-499 E452W): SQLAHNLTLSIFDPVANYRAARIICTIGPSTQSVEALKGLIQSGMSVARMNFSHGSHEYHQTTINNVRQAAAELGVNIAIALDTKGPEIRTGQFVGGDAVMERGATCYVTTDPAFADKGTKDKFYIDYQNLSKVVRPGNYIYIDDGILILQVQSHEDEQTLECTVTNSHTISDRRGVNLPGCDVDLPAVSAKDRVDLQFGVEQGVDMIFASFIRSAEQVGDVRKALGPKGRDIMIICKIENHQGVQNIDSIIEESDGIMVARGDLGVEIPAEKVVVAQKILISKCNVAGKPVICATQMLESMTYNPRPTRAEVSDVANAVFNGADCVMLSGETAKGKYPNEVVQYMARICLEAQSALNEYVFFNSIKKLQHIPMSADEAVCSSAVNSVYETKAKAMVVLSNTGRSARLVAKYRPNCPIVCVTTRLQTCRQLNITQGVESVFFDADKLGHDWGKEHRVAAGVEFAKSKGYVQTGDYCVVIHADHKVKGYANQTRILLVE
Muscarinic acetylcholine receptor M1 (Rattus norvegicus), sequence (P08482 whole entry, looked up): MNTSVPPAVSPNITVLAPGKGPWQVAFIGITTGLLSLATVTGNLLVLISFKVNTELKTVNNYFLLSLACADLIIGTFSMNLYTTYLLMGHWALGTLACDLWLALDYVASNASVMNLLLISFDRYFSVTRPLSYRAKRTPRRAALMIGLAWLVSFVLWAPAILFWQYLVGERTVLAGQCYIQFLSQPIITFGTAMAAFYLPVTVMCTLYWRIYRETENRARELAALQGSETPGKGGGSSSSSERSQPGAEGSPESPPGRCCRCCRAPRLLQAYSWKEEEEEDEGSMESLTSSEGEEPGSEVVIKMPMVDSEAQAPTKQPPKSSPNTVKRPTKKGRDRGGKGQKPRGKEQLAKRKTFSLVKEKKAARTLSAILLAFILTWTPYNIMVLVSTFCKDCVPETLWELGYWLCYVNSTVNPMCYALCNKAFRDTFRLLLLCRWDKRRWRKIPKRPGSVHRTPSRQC
Cytochrome P450 2C19 (Homo sapiens), sequence (P33261 whole entry, looked up): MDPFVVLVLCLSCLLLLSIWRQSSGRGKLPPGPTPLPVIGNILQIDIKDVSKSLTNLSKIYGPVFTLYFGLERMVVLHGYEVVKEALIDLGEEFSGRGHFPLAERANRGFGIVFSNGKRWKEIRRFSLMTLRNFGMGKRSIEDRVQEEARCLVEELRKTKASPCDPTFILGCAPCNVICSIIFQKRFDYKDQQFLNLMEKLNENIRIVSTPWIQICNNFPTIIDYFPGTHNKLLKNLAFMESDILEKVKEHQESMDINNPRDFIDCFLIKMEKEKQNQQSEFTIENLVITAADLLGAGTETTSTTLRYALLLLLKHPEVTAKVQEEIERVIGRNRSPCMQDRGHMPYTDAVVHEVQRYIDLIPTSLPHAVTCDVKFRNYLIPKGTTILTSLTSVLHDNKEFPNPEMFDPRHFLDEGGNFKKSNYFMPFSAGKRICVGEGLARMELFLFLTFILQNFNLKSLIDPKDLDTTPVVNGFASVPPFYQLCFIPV
Guanine nucleotide-binding protein G(i) subunit alpha-1 (Homo sapiens), sequence (P63096 whole entry, looked up): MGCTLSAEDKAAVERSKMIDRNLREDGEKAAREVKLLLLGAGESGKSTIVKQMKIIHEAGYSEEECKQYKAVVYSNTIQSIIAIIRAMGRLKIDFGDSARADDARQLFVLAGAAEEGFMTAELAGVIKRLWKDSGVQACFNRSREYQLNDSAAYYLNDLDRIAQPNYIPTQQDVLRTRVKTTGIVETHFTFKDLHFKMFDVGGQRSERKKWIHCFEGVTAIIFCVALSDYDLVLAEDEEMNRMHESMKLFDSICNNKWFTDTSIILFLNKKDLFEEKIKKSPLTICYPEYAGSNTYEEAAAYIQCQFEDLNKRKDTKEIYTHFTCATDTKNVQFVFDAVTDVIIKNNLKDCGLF

CN1CCc2cc(Cl)c(O)cc2[C@H]2c3ccccc3CC[C@@H]21
inactive: Potency [1]

CN(C)C(=S)SSC(=S)N(C)C
active: Potency [1] 15.8 µM | Potency [7] 158 nM | Potency [9] 0.794 µM | Potency [10] 39.8 µM
inactive: outcome [2] | outcome [3] | outcome [4] | Potency [5] | outcome [6] | outcome [8]

CCC(=O)O[C@H]1CC[C@H]2[C@@H]3CCC4=CC(=O)CC[C@]4(C)[C@H]3CC[C@]12C
inactive: Potency [1]

Oc1ccc(Cl)cc1Sc1cc(Cl)ccc1O
active: Potency [11] 0.398 µM | Potency [12] 0.0794 µM

CCCCCCCCC(=O)NCc1ccc(O)c(OC)c1
active: Potency [11] 3.16 µM
inactive: outcome [13] | Potency [5] | outcome [14] | outcome [6] | outcome [15] | outcome [8] | Potency [16] | outcome [17]

Oc1c(Br)cc(Br)cc1Br
active: Potency [5] 15.8 µM
inactive: outcome [2] | outcome [3] | outcome [4] | Potency [1] | Potency [7] | Potency [9] | Potency [10]

CNC(=O)Oc1cccc2ccccc12
inactive: outcome [2] | outcome [3] | outcome [4] | Potency [1] | Potency [7] | Potency [9] | Potency [10]

O=C(O)c1nn(Cc2ccc(Cl)cc2Cl)c2ccccc12
inactive: outcome [13] | Potency [18] | Potency [12] | outcome [15] | Potency [16] | Potency [19] | outcome [17]

COC(=O)C1=CCCN(C)C1
inactive: outcome [13] | Potency [1] | outcome [14] | outcome [6] | outcome [15] | outcome [8] | outcome [17]

COP(=O)(OC)OC=C(Cl)Cl
inactive: outcome [2] | outcome [3] | outcome [4] | Potency [7] | Potency [9] | Potency [10]

C[C@@H]1C[C@@H]([C@H](O)CC2CC(=O)NC(=O)C2)C(=O)[C@@H](C)C1
active: Potency [7] 1.26 µM and 1.58 µM
inactive: outcome [2] | outcome [4] | Potency [9] | Potency [10]

O=C(CCl)c1ccc(Cl)cc1Cl
active: Potency [7] 3980 nM | Potency [9] 10 µM | Potency [10] 12.6 µM
inactive: outcome [2] | outcome [3] | outcome [4] | Potency [1]

CN1[C@@H]2CC[C@H]1CC(OC(=O)c1cc(Cl)cc(Cl)c1)C2 (stereo partly specified)
active: Potency [18] 100 nM and 7.9 nM | Potency [16] 3.16 µM | Potency [19] 3.98 µM
inactive: outcome [13] | Potency [11] | Potency [1] | Potency [12] | activation [20] 16.3% | outcome [15] | outcome [17]
